# Source: the supplement of paper PMC9262897, “Low-cost anti-mycobacterial drug discovery using engineered E. coli” (Nature Communications, 2022)
# Counter-ions that a name gives are not always drawn. ± gives the standard deviation of the averaged measurements.
# Tested on: E. coli TESEC Mtb DapB
# Experiment: growth (OD600 after 10 h); higher = more growth (less inhibition)
# Conditions: arabinose induction (level): High; compound 0.1 mM; raw OD600 reference: median of DMSO wells […], cell-free background 0.041
# Protocol: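 TESEC E. coli strains in which the native enzyme is deleted and replaced by arabinose-inducible Mtb Asd, DapB, CysH or TrpD, each grown in its selective medium. Strains were screened against the Prestwick library at 0.1 mM and 1% DMSO in 384-well format at low and high arabinose induction. Growth is read as OD600 after 10 h in triplicate.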
row,Structure (SMILES),growth
1,CC(=O)OCC(=O)NCCCOc1cccc(CN2CCCCC2)c1 [Roxatidine Acetate HCl],0.185 ± 0.016
2,CCCNC(C)(C)COC(=O)c1ccccc1 [Meprylcaine hydrochloride],0.182 ± 0.022
3,CC(C(=O)O)c1ccc(N2Cc3ccccc3C2=O)cc1 (stereo not given) [Indoprofen],0.206 ± 0.016
4,Nc1ccc(S(=O)(=O)Nc2ccnn2-c2ccccc2)cc1 [Sulfaphenazole],0.163 ± 0.016
5,CCCCC(CC)CNC(=N)NC(=N)NCCCCCCNC(=N)NC(=N)NCC(CC)CCCC (stereo not given) [Alexidine dihydrochloride],0.0749 ± 0.029
6,CCOc1ccccc1OCC1CNCCO1 (stereo not given) [Viloxazine hydrochloride],0.172 ± 0.029
7,CN(Cc1ccc(C(C)(C)C)cc1)Cc1cccc2ccccc12 [Butenafine Hydrochloride],0.15 ± 0.019
8,N=C(N)NCc1cccc(I)c1 [Iobenguane sulfate],0.188 ± 0.0051
9,CN(CCCN1c2ccccc2CCc2ccccc21)CC(=O)c1ccc(Cl)cc1 [Lofepramine],0.23 ± 0.064
10,CCOc1cc(CC(=O)N[C@@H](CC(C)C)c2ccccc2N2CCCCC2)ccc1C(=O)O [Repaglinide],0.168 ± 0.014
11,CCN(CCCc1ccccc1)CCCc1ccccc1 [Alverine citrate salt],0.153 ± 0.0058
12,Cc1ccccc1C(OCCN(C)C)c1ccccc1 (stereo not given) [Orphenadrine hydrochloride],0.19 ± 0.0094
13,CCN(CC)CCNC(=O)c1cc(Cl)c(N)cc1OC [Metoclopramide monohydrochloride],0.193 ± 0.01
14,CN1CCN(CCCN2c3ccccc3Sc3ccc(C(F)(F)F)cc32)CC1 [Trifluoperazine dihydrochloride],0.04873 ± 0.00025
15,CC(C)CC(=O)N[C@H](C(=O)N[C@H](C(=O)N[C@@H](CC(C)C)[C@@H](O)CC(=O)N[C@@H](C)C(=O)N[C@@H](CC(C)C)[C@@H](O)CC(=O)O)C(C)C)C(C)C [Pepstatin A],0.172 ± 0.0073
16,COCCOC(=O)C1=C(C)NC(C)=C(C(=O)OC/C=C/c2ccccc2)C1c1cccc([N+](=O)[O-])c1 (stereo not given) [Cilnidipine],0.169 ± 0.0093
17,CC(=O)Nc1c(I)c(C(=O)N[C@H]2C(O)O[C@H](CO)[C@@H](O)[C@@H]2O)c(I)c(N(C)C(C)=O)c1I (stereo not given in full) [Metrizamide],0.218 ± 0.025
18,CCCCCCC[N+](CC)(CC)CCCCc1ccc(Cl)cc1 [Clofilium tosylate],0.0462 ± 0.00046
19,CCC(=O)O[C@]1(C(=O)CCl)[C@@H](C)C[C@H]2[C@@H]3CCC4=CC(=O)C=C[C@]4(C)[C@@]3(F)[C@@H](O)C[C@@]21C [Clobetasol propionate],0.145 ± 0.019
20,COc1ccccc1N1CCN(CC(O)COc2cccc3ccccc23)CC1 (stereo not given) [Naftopidil dihydrochloride],0.0582 ± 0.0019

# Same assay, conditions: arabinose induction (level): Low; compound 0.1 mM; raw OD600 reference: median of DMSO wells 0.227, cell-free background 0.041
row,Structure (SMILES),growth
1,CC(=O)OCC(=O)NCCCOc1cccc(CN2CCCCC2)c1 [Roxatidine Acetate HCl],0.186 ± 0.0097
2,CCCNC(C)(C)COC(=O)c1ccccc1 [Meprylcaine hydrochloride],0.221 ± 0.0093
3,CC(C(=O)O)c1ccc(N2Cc3ccccc3C2=O)cc1 (stereo not given) [Indoprofen],0.186 ± 0.0097
4,Nc1ccc(S(=O)(=O)Nc2ccnn2-c2ccccc2)cc1 [Sulfaphenazole],0.174 ± 0.03
5,CCCCC(CC)CNC(=N)NC(=N)NCCCCCCNC(=N)NC(=N)NCC(CC)CCCC (stereo not given) [Alexidine dihydrochloride],0.071 ± 0.014
6,CCOc1ccccc1OCC1CNCCO1 (stereo not given) [Viloxazine hydrochloride],0.211 ± 0.019
7,CN(Cc1ccc(C(C)(C)C)cc1)Cc1cccc2ccccc12 [Butenafine Hydrochloride],0.169 ± 0.02
8,N=C(N)NCc1cccc(I)c1 [Iobenguane sulfate],0.265 ± 0.04
9,CN(CCCN1c2ccccc2CCc2ccccc21)CC(=O)c1ccc(Cl)cc1 [Lofepramine],0.227 ± 0.017
10,CCOc1cc(CC(=O)N[C@@H](CC(C)C)c2ccccc2N2CCCCC2)ccc1C(=O)O [Repaglinide],0.201 ± 0.031
11,CCN(CCCc1ccccc1)CCCc1ccccc1 [Alverine citrate salt],0.205 ± 0.054
12,Cc1ccccc1C(OCCN(C)C)c1ccccc1 (stereo not given) [Orphenadrine hydrochloride],0.241 ± 0.021
13,CCN(CC)CCNC(=O)c1cc(Cl)c(N)cc1OC [Metoclopramide monohydrochloride],0.221 ± 0.018
14,CN1CCN(CCCN2c3ccccc3Sc3ccc(C(F)(F)F)cc32)CC1 [Trifluoperazine dihydrochloride],0.171 ± 0.11
15,CC(C)CC(=O)N[C@H](C(=O)N[C@H](C(=O)N[C@@H](CC(C)C)[C@@H](O)CC(=O)N[C@@H](C)C(=O)N[C@@H](CC(C)C)[C@@H](O)CC(=O)O)C(C)C)C(C)C [Pepstatin A],0.246 ± 0.046
16,COCCOC(=O)C1=C(C)NC(C)=C(C(=O)OC/C=C/c2ccccc2)C1c1cccc([N+](=O)[O-])c1 (stereo not given) [Cilnidipine],0.21 ± 0.025
17,CC(=O)Nc1c(I)c(C(=O)N[C@H]2C(O)O[C@H](CO)[C@@H](O)[C@@H]2O)c(I)c(N(C)C(C)=O)c1I (stereo not given in full) [Metrizamide],0.212 ± 0.013
18,CCCCCCC[N+](CC)(CC)CCCCc1ccc(Cl)cc1 [Clofilium tosylate],0.0478 ± 0.0034
19,CCC(=O)O[C@]1(C(=O)CCl)[C@@H](C)C[C@H]2[C@@H]3CCC4=CC(=O)C=C[C@]4(C)[C@@]3(F)[C@@H](O)C[C@@]21C [Clobetasol propionate],0.169 ± 0.021
20,COc1ccccc1N1CCN(CC(O)COc2cccc3ccccc23)CC1 (stereo not given) [Naftopidil dihydrochloride],0.0626 ± 0.0085
